Source: PubChem BioAssay (NCATS)
Inconclusive results are not listed. Activity calls are given as the source filed them. Calls come from the whole dose curve; as a rule, active = well fitted cell-killing curve with a large enough effect; inconclusive = small, poorly fitted or top-dose-only effect, or effect the other way; inactive = flat fitted curve, though single readings scatter.

How the values were obtained:
Test in all cases: Primary qHTS to identify gynecologic anti-cancer compounds using libraries of approved drugs and bioactive compounds (AID 1345084); note: nearly all actives have a fitted effect of over 55% in size
[1] = test system: C33A; conditions: Gynecologic cancer cell panel viability, ATPlite luminescence, 48 h; series mostly up to 57.5 µM
In short: (§1)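 Cytotoxicity screen measuring ATP content by luciferase luminescence. Each compound is applied at five concentrations for 48 h at 37 C with 5% CO2.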

[2] = test system: CAOV3; conditions: Gynecologic cancer cell panel viability, ATPlite luminescence, 48 h; series mostly up to 57.5 µM
In short: as §1

[3] = test system: CASKI; conditions: Gynecologic cancer cell panel viability, ATPlite luminescence, 48 h; series mostly up to 57.5 µM
In short: as §1

[4] = test system: Es-2; conditions: Gynecologic cancer cell panel viability, ATPlite luminescence, 48 h; series mostly up to 57.5 µM
In short: as §1

[5] = test system: HeLa; conditions: Gynecologic cancer cell panel viability, ATPlite luminescence, 48 h; series mostly up to 57.5 µM
In short: as §1

[6] = test system: Hek293T; conditions: Gynecologic cancer cell panel viability, ATPlite luminescence, 48 h, control line for the selectivity index; series mostly up to 57.5 µM
In short: as §1

[7] = test system: JEG-3; conditions: Gynecologic cancer cell panel viability, ATPlite luminescence, 48 h; series mostly up to 57.5 µM
In short: as §1

[8] = test system: OV90; conditions: Gynecologic cancer cell panel viability, ATPlite luminescence, 48 h; series mostly up to 57.5 µM
In short: as §1

[9] = test system: PA-1; conditions: Gynecologic cancer cell panel viability, ATPlite luminescence, 48 h; series mostly up to 57.5 µM
In short: as §1

[10] = test system: SKOV3; conditions: Gynecologic cancer cell panel viability, ATPlite luminescence, 48 h; series mostly up to 57.5 µM
In short: as §1

[11] = test system: Tov-21-G; conditions: Gynecologic cancer cell panel viability, ATPlite luminescence, 48 h; series mostly up to 57.5 µM
In short: as §1

[12] = test system: Tov112D; conditions: Gynecologic cancer cell panel viability, ATPlite luminescence, 48 h; series mostly up to 57.5 µM
In short: as §1
% is set by controls: 0 for no effect and ±100 for the full control effect.

O=C(O)c1n[nH]c2c1C[C@H]1C[C@@H]21
inactive: Potency [1] | Potency [2] | Potency [3] | Potency [4] | Potency [5] | Potency [6] | Potency [7] | Potency [8] | Potency [9] | Potency [10] | Potency [11] | Potency [12]

C=CC1C(O[C@@H]2O[C@H](CO)[C@@H](O)[C@H](O)[C@H]2O)OC=C(C(=O)OC)C1CC(=O)O (some centres undefined)
inactive: Potency [1] | Potency [2] | Potency [3] | Potency [4] | Potency [5] | Potency [6] | Potency [7] | Potency [8] | Potency [9] | Potency [10] | Potency [11] | Potency [12]

C[C@@H]1CC[C@]2(C)C(C[C@@H](O)[C@H](O)[C@]23CO3)[C@@]1(C)CCc1ccoc1 (some centres undefined)
inactive: Potency [1] | Potency [2] | Potency [3] | Potency [4] | Potency [5] | Potency [6] | Potency [7] | Potency [8] | Potency [9] | Potency [10] | Potency [11] | Potency [12]

O=C(NCC(=O)N1CC[C@H](NC2CCC(O)(c3ccc(-c4ncccn4)cn3)CC2)C1)c1cccc(C(F)(F)F)c1 (some centres undefined)
inactive: Potency [1] | Potency [2] | Potency [3] | Potency [4] | Potency [5] | Potency [6] | Potency [7] | Potency [8] | Potency [9] | Potency [10] | Potency [11] | Potency [12]

CC(=O)O[C@@H]1[C@H]2[C@@H](OC(=O)c3ccccc3)[C@@H](C)C[C@]2(O)[C@H](OC(C)=O)[C@@]2(C)[C@@H]3CC(C)(C)C(=O)[C@]3(OC(C)=O)C[C@@]12C
inactive: Potency [1] | Potency [2] | Potency [3] | Potency [4] | Potency [5] | Potency [6] | Potency [7] | Potency [8] | Potency [9] | Potency [10] | Potency [11] | Potency [12]

O=C(OCc1cccc(O)c1O[C@@H]1O[C@H](CO)[C@@H](O)[C@H](O)[C@H]1O)C1(O)C(=O)C2C=CC1C1C=CC(=O)C(O)(C(=O)OCc3cccc(O)c3O[C@@H]3O[C@H](CO)[C@@H](O)[C@H](O)[C@H]3O)C21 (some centres undefined)
inactive: activity change, negative = cytotoxicity [1] -2.5% [at 11.6 µM] | activity change, negative = cytotoxicity [2] -10.6% [at 11.6 µM] | activity change, negative = cytotoxicity [3] -17.5% [at 11.6 µM] | activity change, negative = cytotoxicity [4] 2.61% [at 11.6 µM] | activity change, negative = cytotoxicity [5] -8.79% [at 11.6 µM] | activity change, negative = cytotoxicity [6] 8.15% [at 11.6 µM] | activity change, negative = cytotoxicity [7] 0.323% [at 11.6 µM] | activity change, negative = cytotoxicity [8] -13.1% [at 11.6 µM] | activity change, negative = cytotoxicity [9] -3.46% [at 11.6 µM] | activity change, negative = cytotoxicity [10] 4.95% [at 11.6 µM] | activity change, negative = cytotoxicity [11] 1.57% [at 11.6 µM] | activity change, negative = cytotoxicity [12] 2.56% [at 11.6 µM]

CC1=C2[C@@H]([C@H](C)CC[C@H]2/C=C(\C)C(=O)O)[C@H](O)C1
inactive: Potency [1] | Potency [2] | Potency [3] | Potency [4] | Potency [5] | Potency [6] | Potency [7] | Potency [8] | Potency [9] | Potency [10] | Potency [11] | Potency [12]

CN1C(=O)c2ccccc2-n2c(nc3ccccc3c2=O)[C@@]12O[C@H]2c1ccccc1
inactive: Potency [1] | Potency [2] | Potency [3] | Potency [4] | Potency [5] | Potency [6] | Potency [7] | Potency [8] | Potency [9] | Potency [10] | Potency [11] | Potency [12]

CC1=C2CC3OC3(C)CCC3OC3(C)CC2OC1=O (centres undefined)
inactive: Potency [1] | Potency [2] | Potency [3] | Potency [4] | Potency [5] | Potency [6] | Potency [7] | Potency [8] | Potency [9] | Potency [10] | Potency [11] | Potency [12]

CC1CCC2(C)C(CC(O)C(O)C23CO3)C1(C)CCC1=CC(O)OC1=O (centres undefined)
inactive: Potency [1] | Potency [2] | Potency [3] | Potency [4] | Potency [5] | Potency [6] | Potency [7] | Potency [8] | Potency [9] | Potency [10] | Potency [11] | Potency [12]

CC1CCC2C(C)(C)CC(C)(CO)C2(O)C1C(=O)O (centres undefined)
inactive: Potency [1] | Potency [2] | Potency [3] | Potency [4] | Potency [5] | Potency [6] | Potency [7] | Potency [8] | Potency [9] | Potency [10] | Potency [11] | Potency [12]

C=C1CCC2[C@@](C)(C=O)CCC[C@]2(C)[C@H]1CC/C(C)=C/CO (some centres undefined)
inactive: Potency [1] | Potency [2] | Potency [3] | Potency [4] | Potency [5] | Potency [6] | Potency [7] | Potency [8] | Potency [9] | Potency [10] | Potency [11] | Potency [12]
